# Assay results: PubChem BioAssay (EPA / NIEHS)
# Several values for one entry are separate records, joined by “and”; a condition that tells them apart may be missing. Identical values can stand only once. Where a structure was tested more than once in an assay, its records may differ in their call. Activity calls are given as the source filed them. How the source made its calls: active means hit-call score of the fitted dose curve at least 0.9, where 1 is the maximum; inactive means score below 0.9.
# Assays:
# [1] = ATG_EGR_CIS: Attagene CIS-FACTORIAL HepG2 Assay for human Early Growth Response 1 (EGR1) (AID 2282938); details: HepG2 Attagene CIS-FACTORIAL EGR reporter mRNA; actives raise or lower the signal
# Outline: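 Read-out: fluorescent reporter-mRNA fragments resolved by capillary electrophoresis after RT-PCR, 24 h post-dose in transiently transfected HepG2. Endogenous transcription-factor activity reported via cis-element-regulated reporter units; gain or loss fitted relative to DMSO.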
# [2] = ATG_M_19_CIS: Attagene CIS-FACTORIAL HepG2 Assay for M19 Transcription Factor (Internal Marker) (AID 2282939); details: HepG2 Attagene CIS-FACTORIAL M19 internal marker reporter; actives raise or lower the signal
# Outline: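 Signals come from fluorescence of labelled reporter-specific PCR fragments resolved by capillary electrophoresis, following 24 h treatment of HepG2 cells transfected with cis-promoter reporter units; activity was fitted in both directions relative to DMSO.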
# [3] = ATG_Ets_CIS: Attagene CIS-FACTORIAL HepG2 Assay for human Erythroblast Transformation Specific (ETS) (AID 2282941); details: HepG2 ETS cis-reporter transcription; AC50: actives raise or lower the signal unless noted; outcome: actives raise or lower the signal unless noted
# Outline: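 HepG2 cells transfected with multiple cis-regulated reporter units measuring endogenous ETS-driven transcription, 24 h after dosing. Reporter mRNA quantified by RT-PCR with capillary electrophoresis; bidirectional fit relative to DMSO.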
# [4] = target: Hepatocyte nuclear factor 3-beta (Homo sapiens) (UniProt Q9Y261); assay: ATG_FoxA2_CIS: Attagene CIS-FACTORIAL HepG2 Assay for human Forkhead box A2 (FOXA2) (AID 2282942); details: HepG2 cis-reporter transcription factor activity, 24 h; actives raise or lower the signal
# Outline: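 Readout: fluorescent reporter transcripts resolved by capillary electrophoresis after RT-PCR. Transiently transfected HepG2, 24 h compound exposure, endogenous TF activity at cis promoter elements. Gain or loss of signal fitted relative to DMSO.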
# [5] = ATG_FoxO_CIS: Attagene CIS-FACTORIAL HepG2 Assay for human Forkhead box O (FoxO) (AID 2282943); details: HepG2 Attagene cis-reporter, FoxO element, mRNA; actives raise or lower the signal
# Outline: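 HepG2, transient MRTU transfection (cis element, endogenous TFs). Dose 24 h. TriZol RNA → oligo(dT) RT → PCR → 6-FAM primer extension → HpaI cut → CE. Gain/loss vs DMSO.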
# [6] = ATG_GATA_CIS: Attagene CIS-FACTORIAL HepG2 Assay for human GATA Binding Protein (AID 2282944); details: HepG2 GATA cis-element reporter, Attagene multiplex mRNA; actives raise or lower the signal
# Outline: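 After transfecting HepG2 cells with multiple cis-regulated reporter units, chemicals are dosed for 24 h; isolated RNA undergoes RT-PCR and fluorescent labeling before capillary electrophoresis, with activity expressed against DMSO.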
# [7] = ATG_GLI_CIS: Attagene CIS-FACTORIAL HepG2 Assay for human Zinc Finger Protein GLI1 (AID 2282945); details: HepG2, Attagene cis-factorial reporter mRNA, GLI element; actives raise or lower the signal
# Outline: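 Bidirectional curve fits relative to DMSO, using reporter mRNA levels from RT-PCR plus capillary electrophoresis. Cells were HepG2 transiently carrying cis-regulated reporter constructs, harvested 24 h after dosing.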
# [8] = target: Bile acid receptor (Homo sapiens) (UniProt Q96RI1); assay: ATG_IR1_CIS: Attagene CIS-FACTORIAL HepG2 Assay for human Nuclear Receptor Subfamily 1 Group H Member 4 (NR1H4), IR1 submotif (AID 2282946); details: IR1 reporter transcription, actives raise or lower the signal
# Outline: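 Cells (human HepG2) carry transiently transfected cis-promoter reporter transcription units. Compounds are incubated 24 h, total RNA is reverse-transcribed and amplified, and labelled fragments are resolved by capillary electrophoresis. Curves use DMSO as baseline.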
# [9] = ATG_GRE_CIS: Attagene CIS-FACTORIAL HepG2 Assay for human Glucocorticoid Response Elements (GRE) (AID 2282947); details: HepG2 GRE cis-reporter, Attagene multiplex mRNA; AC50: actives raise or lower the signal unless noted; outcome: actives raise or lower the signal unless noted
# Outline: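 Assay uses human hepatoma HepG2 cells transfected with cis-promoter reporter units, exposed 24 h. mRNA from reporters detected by RT-PCR plus capillary electrophoresis; DMSO serves as negative control and baseline.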
# [10] = ATG_ISRE_CIS: Attagene CIS-FACTORIAL HepG2 Assay for human Interferon Regulatory Factor 1 (IRF1) binding to an Interferon-Stimulated Response Element (ISRE) (AID 2282948); details: HepG2 ISRE cis-reporter (Attagene), mRNA transcription readout; actives raise or lower the signal
# Outline: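 Transiently transfected HepG2 cells carrying cis-element reporter units, dosed 24 hours. Reporter mRNA quantified by RT-PCR, fluorescent primer extension, HpaI digestion and capillary electrophoresis. Bidirectional fitting relative to DMSO.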
# [11] = ATG_M_32_CIS: Attagene CIS-FACTORIAL HepG2 Assay for M32 Transcription Factor (Internal Marker) (AID 2282949); details: HepG2 Attagene cis-factorial M32 reporter, mRNA; actives raise or lower the signal;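 further: background control marker of the multiplexed CIS panel rather than a real target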
# Outline: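 Internal background marker read-out: RT-PCR/capillary electrophoresis fluorescence of reporter transcripts from transiently transfected HepG2 cells after 24 h chemical exposure. Activity fitted bidirectionally relative to DMSO negative control.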
# [12] = ATG_M_06_CIS: Attagene CIS-FACTORIAL HepG2 Assay for M06 Transcription Factor (Internal Marker) (AID 2282950); details: HepG2 Attagene CIS-FACTORIAL M06 internal marker reporter; actives raise or lower the signal
# Outline: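 HepG2 liver cells, 24 h exposure. Reporter transcripts from transfected cis-element constructs quantified by RT-PCR/capillary electrophoresis fluorescence. Bidirectional curve fit against DMSO.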
# [13] = target: Hypoxia-inducible factor 1-alpha (Homo sapiens) (UniProt Q16665); assay: ATG_HIF1a_CIS: Attagene CIS-FACTORIAL HepG2 Assay for human Hypoxia Inducible Factor 1 (HIF1A) (AID 2282951); details: HepG2 Attagene cis-factorial HIF1a reporter transcription; actives raise or lower the signal
# Outline: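 RT-PCR/capillary electrophoresis fluorescence readout of reporter transcripts from endogenous-TF-driven cis elements in transfected HepG2 cells, 24 h exposure; activity fitted in both directions against DMSO controls.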
# [14] = target: Hepatocyte nuclear factor 6 (Homo sapiens) (UniProt Q9UBC0); assay: ATG_HNF6_CIS: Attagene CIS-FACTORIAL HepG2 Assay for human Hepatocyte Nuclear Factor 6 (HNF6) (AID 2282952); details: HepG2 Attagene cis-factorial HNF6 reporter transcription; actives raise or lower the signal
# Outline: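 Transiently transfected HepG2 cells expressing cis-regulated reporter transcription units were exposed to chemical for 24 h in a 24-well format. Reporter transcript abundance was determined by fluorescence capillary electrophoresis.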
# [15] = ATG_PBREM_CIS: Attagene CIS-FACTORIAL HepG2 Assay for human Phenobarbital-responsive Enhancer Module (PBREM) (AID 2282955); details: HepG2 PBREM cis-reporter, Attagene multiplexed transcription; actives raise or lower the signal
# Outline: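 Reporter mRNA read by RT-PCR, 6-FAM primer extension, HpaI digestion and capillary electrophoresis. Transfected HepG2 cells, 24 h compound exposure. Gain or loss of signal fitted bidirectionally relative to DMSO baseline.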
# [16] = target: Paired box protein Pax-6 (Homo sapiens) (UniProt P26367); assay: ATG_Pax6_CIS: Attagene CIS-FACTORIAL HepG2 Assay for human Paired Box 6 (PAX6) (AID 2282956); details: HepG2 CIS-FACTORIAL PAX6 reporter transcription, RNA readout; actives raise or lower the signal
# Outline: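 HepG2 cells transiently transfected with cis-promoter-driven multiplexed reporter units sensing endogenous transcription factor activity; 24 h chemical exposure. Reporter mRNA quantified by RT-PCR, 6-FAM labelling, HpaI digestion and capillary electrophoresis; bidirectional fit versus DMSO baseline.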
# [17] = ATG_PXRE_CIS: Attagene CIS-FACTORIAL HepG2 Assay for human Pregnane X Receptor Element (PXRE) (AID 2282957); details: HepG2 Attagene CIS-FACTORIAL PXRE reporter, mRNA; actives raise or lower the signal
# Outline: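 Cis-element reporter mRNA in human hepatoma HepG2 cells is measured 24 h post-dosing by RT-PCR, primer-extension labeling and capillary electrophoresis; gain or loss of signal is fitted relative to DMSO.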
# [18] = ATG_ERE_CIS: Attagene CIS-FACTORIAL HepG2 Assay for Estrogen Response Element (ERE) (AID 2282940); details: HepG2 ERE cis-reporter, Attagene RNA transcript; actives raise or lower the signal
# Outline: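 Fluorescence of capillary-separated, FAM-labelled reporter cDNA fragments indicates reporter mRNA levels in HepG2 cells exposed to chemicals for 24 h. Transient transfection with cis-regulated units; data fitted in both directions against DMSO.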
# [19] = target: Heat shock factor protein 1 (Homo sapiens) (UniProt Q00613); assay: ATG_HSE_CIS: Attagene CIS-FACTORIAL HepG2 Assay for human Heat Shock Transcription Factor 1 (HSE) (AID 2282953); details: HepG2 HSE cis-reporter, Attagene RNA transcription; actives raise or lower the signal
# Outline: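 Endogenous transcription factor activity captured via cis-promoter reporter units transfected into HepG2; treatment lasted 24 h. Fluorescence intensity of reporter fragments analysed with bidirectional curve fitting, DMSO baseline.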
# [20] = ATG_MRE_CIS: Attagene CIS-FACTORIAL HepG2 Assay for human Metal Responsive Element (MRE) (AID 2282954); details: HepG2 MRE cis-reporter transcription, Attagene multiplex; actives raise or lower the signal
# Outline: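 After a 24 h chemical exposure, transiently transfected HepG2 cells yield RNA whose reporter sequences are amplified, FAM-labelled and sized by capillary electrophoresis. Curves are fitted bidirectionally relative to DMSO.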
# Bile acid receptor (Homo sapiens), sequence (Q96RI1 whole entry, looked up, the tested form may be a part): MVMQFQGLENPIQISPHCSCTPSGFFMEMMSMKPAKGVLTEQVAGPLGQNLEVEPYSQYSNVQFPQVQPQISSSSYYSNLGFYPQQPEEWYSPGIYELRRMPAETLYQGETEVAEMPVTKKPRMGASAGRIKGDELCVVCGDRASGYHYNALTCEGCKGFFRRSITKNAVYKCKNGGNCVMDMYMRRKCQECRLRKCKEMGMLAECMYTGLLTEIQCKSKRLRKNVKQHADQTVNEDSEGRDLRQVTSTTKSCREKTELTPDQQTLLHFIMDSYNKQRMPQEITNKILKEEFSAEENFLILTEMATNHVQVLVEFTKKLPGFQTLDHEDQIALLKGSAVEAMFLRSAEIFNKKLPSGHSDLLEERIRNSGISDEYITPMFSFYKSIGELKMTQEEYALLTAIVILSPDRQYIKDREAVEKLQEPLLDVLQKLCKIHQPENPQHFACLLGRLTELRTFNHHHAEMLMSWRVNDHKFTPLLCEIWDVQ
# Hepatocyte nuclear factor 3-beta (Homo sapiens), sequence (Q9Y261 whole entry, looked up): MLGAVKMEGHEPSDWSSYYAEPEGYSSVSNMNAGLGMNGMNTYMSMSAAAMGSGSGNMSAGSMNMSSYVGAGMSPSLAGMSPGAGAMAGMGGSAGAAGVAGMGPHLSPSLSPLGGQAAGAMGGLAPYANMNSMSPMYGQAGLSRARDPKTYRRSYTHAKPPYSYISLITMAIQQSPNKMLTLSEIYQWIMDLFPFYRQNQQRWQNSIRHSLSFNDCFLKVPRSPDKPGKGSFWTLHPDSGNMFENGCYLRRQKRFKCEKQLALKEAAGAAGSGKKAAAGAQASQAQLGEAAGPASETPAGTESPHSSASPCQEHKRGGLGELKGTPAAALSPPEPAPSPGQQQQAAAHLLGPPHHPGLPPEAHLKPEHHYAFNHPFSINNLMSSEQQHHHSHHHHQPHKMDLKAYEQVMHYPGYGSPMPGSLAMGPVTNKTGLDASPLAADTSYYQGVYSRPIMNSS
# Hepatocyte nuclear factor 6 (Homo sapiens), sequence (Q9UBC0 whole entry, looked up): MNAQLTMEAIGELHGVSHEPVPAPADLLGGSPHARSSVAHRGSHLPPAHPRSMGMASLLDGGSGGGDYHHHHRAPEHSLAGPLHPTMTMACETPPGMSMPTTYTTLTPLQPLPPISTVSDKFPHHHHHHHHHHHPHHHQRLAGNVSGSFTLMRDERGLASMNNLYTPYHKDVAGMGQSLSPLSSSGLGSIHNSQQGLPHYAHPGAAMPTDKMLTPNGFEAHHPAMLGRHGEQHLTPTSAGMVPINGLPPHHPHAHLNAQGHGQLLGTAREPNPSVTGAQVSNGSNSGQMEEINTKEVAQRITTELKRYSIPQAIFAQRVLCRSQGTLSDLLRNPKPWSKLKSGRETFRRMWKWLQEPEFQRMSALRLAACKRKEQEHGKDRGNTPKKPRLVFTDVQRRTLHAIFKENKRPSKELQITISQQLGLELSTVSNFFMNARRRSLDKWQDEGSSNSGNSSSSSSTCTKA
# Heat shock factor protein 1 (Homo sapiens), sequence (Q00613 whole entry, looked up, the tested form may be a part): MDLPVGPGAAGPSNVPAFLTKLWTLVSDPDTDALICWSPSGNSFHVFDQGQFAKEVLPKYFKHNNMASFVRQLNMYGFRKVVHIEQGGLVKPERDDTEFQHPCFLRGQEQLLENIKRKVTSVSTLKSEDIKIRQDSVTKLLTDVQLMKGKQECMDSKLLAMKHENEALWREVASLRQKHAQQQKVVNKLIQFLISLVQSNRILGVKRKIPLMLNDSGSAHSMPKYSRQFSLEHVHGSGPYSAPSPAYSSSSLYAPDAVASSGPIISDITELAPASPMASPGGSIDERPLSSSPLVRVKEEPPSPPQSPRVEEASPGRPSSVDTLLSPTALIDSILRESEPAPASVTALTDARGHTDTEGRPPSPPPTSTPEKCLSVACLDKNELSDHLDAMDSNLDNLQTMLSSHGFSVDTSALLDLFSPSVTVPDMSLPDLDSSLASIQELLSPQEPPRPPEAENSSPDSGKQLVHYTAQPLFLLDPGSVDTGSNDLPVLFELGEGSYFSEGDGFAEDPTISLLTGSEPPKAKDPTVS
# Paired box protein Pax-6 (Homo sapiens), sequence (P26367 whole entry, looked up): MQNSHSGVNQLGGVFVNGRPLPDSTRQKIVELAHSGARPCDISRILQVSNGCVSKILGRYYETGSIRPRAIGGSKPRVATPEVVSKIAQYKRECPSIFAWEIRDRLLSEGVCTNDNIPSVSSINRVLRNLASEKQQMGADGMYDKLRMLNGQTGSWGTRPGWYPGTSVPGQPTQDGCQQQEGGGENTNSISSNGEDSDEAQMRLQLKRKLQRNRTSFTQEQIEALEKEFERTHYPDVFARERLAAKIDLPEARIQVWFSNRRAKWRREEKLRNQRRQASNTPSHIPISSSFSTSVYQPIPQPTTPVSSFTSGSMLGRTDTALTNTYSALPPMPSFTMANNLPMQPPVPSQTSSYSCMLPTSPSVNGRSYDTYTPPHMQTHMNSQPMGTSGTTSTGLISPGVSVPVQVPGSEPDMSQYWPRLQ
# Hypoxia-inducible factor 1-alpha (Homo sapiens), sequence (Q16665 whole entry, looked up): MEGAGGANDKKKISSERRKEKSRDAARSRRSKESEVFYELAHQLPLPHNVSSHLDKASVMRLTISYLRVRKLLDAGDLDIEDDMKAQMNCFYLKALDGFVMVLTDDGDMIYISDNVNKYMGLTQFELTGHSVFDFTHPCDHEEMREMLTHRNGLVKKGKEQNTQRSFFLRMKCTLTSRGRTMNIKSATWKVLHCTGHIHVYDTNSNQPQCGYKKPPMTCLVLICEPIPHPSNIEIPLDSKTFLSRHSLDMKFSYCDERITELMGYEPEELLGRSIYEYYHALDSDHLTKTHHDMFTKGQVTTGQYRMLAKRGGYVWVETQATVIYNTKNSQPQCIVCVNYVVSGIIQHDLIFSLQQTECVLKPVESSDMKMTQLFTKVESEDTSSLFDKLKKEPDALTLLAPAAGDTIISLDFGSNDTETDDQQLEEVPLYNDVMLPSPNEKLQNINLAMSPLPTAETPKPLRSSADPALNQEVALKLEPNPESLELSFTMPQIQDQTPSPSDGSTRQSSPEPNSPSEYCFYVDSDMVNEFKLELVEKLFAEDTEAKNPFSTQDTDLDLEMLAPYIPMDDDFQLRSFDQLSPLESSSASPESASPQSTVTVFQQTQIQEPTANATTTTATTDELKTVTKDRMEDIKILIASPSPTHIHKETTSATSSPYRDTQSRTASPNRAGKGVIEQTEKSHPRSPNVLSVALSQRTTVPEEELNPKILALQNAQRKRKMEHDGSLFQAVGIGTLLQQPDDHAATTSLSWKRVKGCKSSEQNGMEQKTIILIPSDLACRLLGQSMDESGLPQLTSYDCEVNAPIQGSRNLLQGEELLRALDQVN
structure (smiles),measurement,setting,value
CC(C)(C)c1ccc(O)c(O)c1,AC50,[1],48.7 µM (active) [middle of 4 runs]
same,outcome,[1],inactive
same,outcome,[2],inactive
same,outcome,[3],inactive
same,outcome,[4],inactive
same,outcome,[5],inactive
same,outcome,[6],inactive
same,outcome,[7],inactive
same,AC50,[8],45 µM (active) and 59 µM (active) and 37.3 µM (active)
same,outcome,[8],inactive
same,outcome,[9],inactive
same,outcome,[10],inactive
same,outcome,[11],inactive
same,outcome,[12],inactive
same,AC50,[13],26.1 µM (active) and 25.9 µM (active) and 25.5 µM (active)
same,outcome,[13],inactive
same,outcome,[14],inactive
same,outcome,[15],inactive
same,AC50,[16],99.1 µM (active) and 57.3 µM (active)
same,outcome,[16],inactive
same,AC50,[17],2.45 µM (active) [middle of 5 runs]
O=C(NCc1ncc(C(F)(F)F)cc1Cl)c1c(Cl)cccc1Cl,outcome,[1],inactive
same,outcome,[2],inactive
same,outcome,[18],inactive
same,outcome,[3],inactive
same,outcome,[4],inactive
same,outcome,[5],inactive
same,outcome,[6],inactive
same,outcome,[7],inactive
same,outcome,[8],inactive
same,outcome,[9],inactive
same,outcome,[10],inactive
same,outcome,[11],inactive
same,outcome,[12],inactive
same,outcome,[13],inactive
same,outcome,[14],inactive
same,outcome,[19],inactive
same,outcome,[20],inactive
same,outcome,[15],inactive
same,outcome,[16],inactive
same,AC50,[17],799 nM (active)
CCCCN(C)C,outcome,[1],inactive
same,outcome,[2],inactive
same,outcome,[18],inactive
same,outcome,[3],inactive
same,outcome,[4],inactive
same,outcome,[5],inactive
same,outcome,[6],inactive
same,outcome,[7],inactive
same,outcome,[8],inactive
same,outcome,[9],inactive
same,outcome,[10],inactive
same,outcome,[11],inactive
same,outcome,[12],inactive
same,outcome,[13],inactive
same,outcome,[14],inactive
same,outcome,[19],inactive
same,outcome,[20],inactive
same,outcome,[15],inactive
same,outcome,[16],inactive
same,AC50,[17],26900 nM (active)
O=S(=O)(O)C(F)(F)C(F)(F)C(F)(F)C(F)(F)C(F)(F)C(F)(F)C(F)(F)C(F)(F)C(F)(F)C(F)(F)F,outcome,[1],inactive
same,outcome,[2],inactive
same,outcome,[18],inactive
same,outcome,[3],inactive
same,outcome,[4],inactive
same,outcome,[5],inactive
same,outcome,[6],inactive
same,outcome,[7],inactive
same,outcome,[8],inactive
same,outcome,[9],inactive
same,outcome,[10],inactive
same,outcome,[11],inactive
same,outcome,[12],inactive
same,outcome,[13],inactive
same,outcome,[14],inactive
same,outcome,[19],inactive
same,outcome,[20],inactive
same,outcome,[15],inactive
same,outcome,[16],inactive
same,AC50,[17],83.7 µM (active) and 40.3 µM (active)
COCC1CCC(CO)CC1 (stereo unspecified),outcome,[1],inactive
same,outcome,[2],inactive
same,AC50,[18],24.4 µM (active)
same,outcome,[3],inactive
same,outcome,[4],inactive
same,outcome,[5],inactive
same,outcome,[6],inactive
same,outcome,[7],inactive
same,outcome,[8],inactive
same,outcome,[9],inactive
same,outcome,[10],inactive
same,outcome,[11],inactive
same,outcome,[12],inactive
same,outcome,[13],inactive
same,outcome,[14],inactive
same,outcome,[19],inactive
same,outcome,[20],inactive
same,outcome,[15],inactive
same,outcome,[16],inactive
same,outcome,[17],inactive
Cc1cc(C(C)(C)C)c(O)c(C(C)(C)C)c1,outcome,[1],inactive
same,AC50,[2],97.1 µM (active)
same,outcome,[2],inactive
same,AC50,[3],33.4 µM (active)
same,outcome,[3],inactive
same,outcome,[4],inactive
same,outcome,[5],inactive
same,outcome,[6],inactive
same,outcome,[9],inactive
same,outcome,[10],inactive
same,AC50,[11],53.6 µM (active)
same,outcome,[11],inactive
same,outcome,[12],inactive
same,outcome,[13],inactive
same,AC50,[19],95.9 µM (active)
same,outcome,[19],inactive
same,AC50,[20],52.9 µM (active) and 91.4 µM (active)
same,outcome,[15],inactive
same,outcome,[16],inactive
same,AC50,[17],8.81 µM (active) and 603 nM (active)
